From PubChem BioAssay (NCI)
This is part of a sample that, as a whole, favours compounds with a hit. Of some 83,000 tested, about 20% had one in any assay.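 Single-dose data. Exposure time 48 hours. Values below 10 considered active.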 The source made the active and inactive calls.

Experiments:
Experiment in all cases: NCI-60 one-dose screen, 48 h (100 = growth as untreated, 0 = no growth, -100 = all killed)
Details in all cases: 10 µM unless noted
HCT-15 colon = system: HCT-15 colon
HT29 colon = system: HT29 colon
SNB-75 CNS = system: SNB-75 CNS
SNB-19 CNS = system: SNB-19 CNS
U251 CNS = system: U251 CNS
PC-3 prostate = system: PC-3 prostate
SK-MEL-5 melanoma = system: SK-MEL-5 melanoma
UACC-62 melanoma = system: UACC-62 melanoma
LOX IMVI melanoma = system: LOX IMVI melanoma
SK-MEL-28 melanoma = system: SK-MEL-28 melanoma

Measured: growth

N#Cc1cc(-c2ccnc(Nc3ccc(N4CCN(C5COC5)CC4)cc3)n2)ccc1N1CCCC1
inactive: HCT-15 colon 41.9% | HT29 colon 18.6% | SNB-75 CNS 15.7% | SNB-19 CNS 117% | U251 CNS 75.7% | PC-3 prostate 64.4% | SK-MEL-5 melanoma 62.2% | UACC-62 melanoma 87.1% | LOX IMVI melanoma 40% | SK-MEL-28 melanoma 77.2%

CN(C)CCCNC(=S)Nc1ccc(/C=C/c2ccc(Cl)cc2)cc1
active: HCT-15 colon -93.8% | HT29 colon -51.4% | SNB-75 CNS 8.9% | SNB-19 CNS -35.2% | U251 CNS -2.11% | PC-3 prostate -35.3% | SK-MEL-5 melanoma -98.6% | UACC-62 melanoma -82.3% | LOX IMVI melanoma -64.5% | SK-MEL-28 melanoma -97.6%

CC1=C(C)C(=O)C(N2CCSCC2)=CC1=O
inactive: HCT-15 colon 104% | HT29 colon 103% | SNB-75 CNS 80.8% | SNB-19 CNS 87.2% | U251 CNS 96.9% | PC-3 prostate 89.7% | SK-MEL-5 melanoma 96.7% | UACC-62 melanoma 93.3% | LOX IMVI melanoma 83.8% | SK-MEL-28 melanoma 107%

Clc1ccc(-c2nc3ccc(-c4nnc(SCc5ccccc5)o4)cc3[nH]2)cc1
inactive: HT29 colon 41.5% | SNB-75 CNS 40.4% | SNB-19 CNS 27% | PC-3 prostate 25.1% | SK-MEL-5 melanoma 20.9% | UACC-62 melanoma 37.7% | SK-MEL-28 melanoma 58.3%
active: HCT-15 colon -28.9% | U251 CNS -8.55% | LOX IMVI melanoma 4.07%

Cc1ccc(C2CC(c3ccc(NC(=O)Nc4ccccc4)cc3)=NN2c2ccc(S(N)(=O)=O)cc2)cc1 (stereo not given)
active: HCT-15 colon -68% | HT29 colon -62% | SNB-75 CNS -68.1% | SNB-19 CNS -99.8% | U251 CNS -96.1% | PC-3 prostate -59% | SK-MEL-5 melanoma -96.6% | UACC-62 melanoma -96.2% | LOX IMVI melanoma -100% | SK-MEL-28 melanoma -99.7%

O=CNc1cccc(-n2cnc3cc(-c4ccc(O)cc4)ccc32)c1
inactive: HCT-15 colon 15.5% | HT29 colon 22.7% | SNB-75 CNS 21.4% | SNB-19 CNS 43.3% | U251 CNS 25.4% | PC-3 prostate 49% | SK-MEL-5 melanoma 35.6% | UACC-62 melanoma 38.2% | LOX IMVI melanoma 21.2% | SK-MEL-28 melanoma 56.2%

COc1ccc(NC(=O)N/N=C/c2c[nH]c3ccccc23)cc1
active: HT29 colon 2.49%
inactive: HCT-15 colon 26.2% | SNB-75 CNS 19.6% | SNB-19 CNS 47.3% | U251 CNS 28.3% | PC-3 prostate 48.7% | SK-MEL-5 melanoma 20.5% | UACC-62 melanoma 25.5% | LOX IMVI melanoma 28% | SK-MEL-28 melanoma 67.9%

O=C1Nc2ccc(F)cc2/C1=C/C(=O)c1cc2ccccc2oc1=O
inactive: HCT-15 colon 62.7% | HT29 colon 115% | SNB-75 CNS 91.1% | SNB-19 CNS 100% | U251 CNS 104% | PC-3 prostate 93.7% | SK-MEL-5 melanoma 102% | UACC-62 melanoma 82.2% | LOX IMVI melanoma 80.4% | SK-MEL-28 melanoma 117%

Nc1cc2ccccc2c(=O)n1NC(=O)c1ccccc1
inactive: HCT-15 colon 93.8% | HT29 colon 113% | SNB-75 CNS 80.3% | SNB-19 CNS 93.7% | U251 CNS 106% | PC-3 prostate 91.7% | SK-MEL-5 melanoma 96% | UACC-62 melanoma 76.5% | LOX IMVI melanoma 88% | SK-MEL-28 melanoma 98.8%

NC(=O)c1ccc(-c2ccc3ncnc(N4CCc5cc(F)c(Cl)cc54)c3c2)cn1
inactive: HCT-15 colon 59.9% | HT29 colon 91.6% | SNB-75 CNS 106% | SNB-19 CNS 74.3% | U251 CNS 87.4% | PC-3 prostate 50.8% | SK-MEL-5 melanoma 76.2% | UACC-62 melanoma 71.8% | LOX IMVI melanoma 57% | SK-MEL-28 melanoma 91.7%

NNc1ncnc2sc3c(c12)CCN(Cc1ccccc1)C3
inactive: HCT-15 colon 32.9% | HT29 colon 20.7% | SNB-75 CNS 80.7% | SNB-19 CNS 69.4% | U251 CNS 51.4% | PC-3 prostate 59.5% | SK-MEL-5 melanoma 48% | UACC-62 melanoma 53.1% | LOX IMVI melanoma 39.7% | SK-MEL-28 melanoma 73%

O=C(CSc1nc2sc3c(c2c(=O)n1-c1ccc(Cl)cc1)CCCC3)NNC(=O)c1ccc(F)cc1
inactive: HCT-15 colon 91.8% | HT29 colon 107% | SNB-75 CNS 76% | SNB-19 CNS 32% | U251 CNS 37.8% | PC-3 prostate 81.9% | SK-MEL-5 melanoma 66.9% | UACC-62 melanoma 41.1% | LOX IMVI melanoma 64.2% | SK-MEL-28 melanoma 87%

Cc1cnc2ccc(Oc3ccccc3-c3ccccc3)nn12
inactive: HCT-15 colon 103% | HT29 colon 108% | SNB-75 CNS 126% | SNB-19 CNS 99.7% | U251 CNS 100% | PC-3 prostate 105% | SK-MEL-5 melanoma 107% | UACC-62 melanoma 101% | LOX IMVI melanoma 97.9% | SK-MEL-28 melanoma 113%

CCCCNc1ccc2c3c(cccc13)C(=O)N(NCC(O)COc1ccc3c(C)cc(=O)oc3c1)C2=O (stereo not given)
inactive: HCT-15 colon 77.3% | HT29 colon 100% | SNB-75 CNS 94.1% | SNB-19 CNS 83.9% | U251 CNS 96.5% | PC-3 prostate 84% | SK-MEL-5 melanoma 77.9% | UACC-62 melanoma 69.2% | LOX IMVI melanoma 81.3% | SK-MEL-28 melanoma 103%

Nc1nc2cc(-c3ccc4ncnc(NCc5ccccc5)c4c3)ccc2o1
active: SNB-75 CNS -83.9% | U251 CNS 9.55% | SK-MEL-5 melanoma 0.196% | LOX IMVI melanoma -86.1%
inactive: HCT-15 colon 14.1% | HT29 colon 37.2% | SNB-19 CNS 23% | PC-3 prostate 25.2% | UACC-62 melanoma 77.1% | SK-MEL-28 melanoma 10.7%

O=C(Nc1ccc(Br)cc1)Nc1ccc(-c2ccc3c(c2)NC(=O)/C3=C\c2ccc[nH]2)cc1
inactive: HCT-15 colon 42.8% | HT29 colon 23.1% | SNB-75 CNS 59.2% | SNB-19 CNS 75.2% | U251 CNS 39.5% | PC-3 prostate 52.6% | SK-MEL-5 melanoma 33.1% | UACC-62 melanoma 24.7% | LOX IMVI melanoma 25.6% | SK-MEL-28 melanoma 57.5%

CS(=O)(=O)c1ccc(-n2nc(C(=O)NCc3ccccc3)cc2-c2ccc(Cl)cc2)cc1
inactive: HCT-15 colon 66.3% | HT29 colon 74% | SNB-75 CNS 89.7% | SNB-19 CNS 78.9% | U251 CNS 80.7% | PC-3 prostate 75.5% | SK-MEL-5 melanoma 71.5% | UACC-62 melanoma 73.9% | LOX IMVI melanoma 89.4% | SK-MEL-28 melanoma 112%

O=C(NC(=S)N1CCN(c2ncnc3c2cnn3-c2ccccc2)CC1)c1ccc(Br)cc1
active: SNB-75 CNS 7.89%
inactive: HCT-15 colon 58.3% | HT29 colon 86.4% | SNB-19 CNS 46.6% | U251 CNS 56.5% | PC-3 prostate 64.8% | SK-MEL-5 melanoma 75% | UACC-62 melanoma 60.6% | LOX IMVI melanoma 41.1% | SK-MEL-28 melanoma 77.1%

Cc1ccc(/C=C/C(=O)c2ccc(S(=O)(=O)NCCNc3nc(N(C)C)nc(N4CCOCC4)n3)cc2)cc1
inactive: HCT-15 colon 46.1% | HT29 colon 37.3% | SNB-75 CNS 59.5% | SNB-19 CNS 79.1% | U251 CNS 42.7% | PC-3 prostate 57.4% | SK-MEL-5 melanoma 89% | UACC-62 melanoma 72.6% | LOX IMVI melanoma 42.1% | SK-MEL-28 melanoma 90.7%

COc1cc(/C=N/NC(=O)c2ccc(OCc3nc4ccc(Cl)cc4[nH]3)cc2)cc(OC)c1OC
active: SK-MEL-5 melanoma -19.9%
inactive: HCT-15 colon 37.4% | HT29 colon 21.4% | SNB-75 CNS 123% | SNB-19 CNS 55.5% | U251 CNS 52.8% | PC-3 prostate 35.5% | UACC-62 melanoma 16.7% | LOX IMVI melanoma 26% | SK-MEL-28 melanoma 32.4%

COc1cc(CNC(=O)C[C@H](C)CCC=C(C)C)ccc1OCc1cn(-c2ccccc2Cl)nn1
active: SK-MEL-5 melanoma 5.29%
inactive: HCT-15 colon 53.8% | HT29 colon 76.7% | SNB-75 CNS 60% | SNB-19 CNS 61.3% | U251 CNS 80.6% | PC-3 prostate 49.4% | UACC-62 melanoma 39.6% | LOX IMVI melanoma 56.4% | SK-MEL-28 melanoma 69.8%

O=C1/C(=C/c2cccc3c2OCO3)Cc2c(F)cc(Br)cc21
inactive: HCT-15 colon 102% | HT29 colon 118% | SNB-75 CNS 97.1% | SNB-19 CNS 103% | U251 CNS 105% | PC-3 prostate 107% | SK-MEL-5 melanoma 101% | UACC-62 melanoma 91.8% | LOX IMVI melanoma 99.8% | SK-MEL-28 melanoma 115%

N#Cc1c(NC(=O)N2CCOCC2)n(-c2ccc(OC(F)(F)F)cc2)c2cc(F)ccc12
inactive: HCT-15 colon 95.5% | HT29 colon 90% | SNB-75 CNS 140% | SNB-19 CNS 117% | U251 CNS 98.8% | PC-3 prostate 83.9% | SK-MEL-5 melanoma 82.4% | UACC-62 melanoma 73.2% | LOX IMVI melanoma 102% | SK-MEL-28 melanoma 89.5%
